In the library only some 0.65% were active in any assay of this set; here they are far more common.
Mtb UGM inh: M. tuberculosis UGM enzyme inhibitors, primary screen, biochemical, fluorescence polarization, single point; UDP-galactopyranose mutase (Mycobacterium tuberculosis (strain ATCC 25618 / H37Rv)), …; purified UGM, fluorescence polarization probe displacement; inhibition, % at 10 µM; 320,000 compounds, 0.06% hits; in the data active = inhibition above about 10%, passing the limit was not always enough; inconclusive = no clear call, values can overlap the other calls
Y pestis TopoI: Yersinia pestis topoisomerase I inhibitors, primary screen, biochemical, cleavage product accumulation, plate reader, single point; DNA topoisomerase I (Yersinia pestis CO92); Y. pestis Topo-I cleavage product accumulation; activity, % at 10 µM; 360,000 compounds, 0.064% hits; AID 504884, 2011; in the data active = activity above about 50%, passing the limit was not always enough; inconclusive = no clear call, values can overlap the other calls
PrP 5UTR inh: inhibition of PrP 5' UTR reporter expression. 340,000 compounds, 0.35% hits. cell-based PrP 5' UTR mRNA reporter, plate reader. inhibition, % (concentration not given with the values); in the data active = inhibition above about 52%; note: 0 = median of the neutral control wells
TcdB GH inh: TcdB glycohydrolase inhibitors, primary screen, biochemical, single point, plate reader. Toxin B (Clostridioides difficile), P18177. TcdB glycohydrolase enzymatic assay. 350,000 compounds, 0.24% hits. inhibition, % at 9.99 µM; in the data active = inhibition above about 10%
BH1578 lux ind: inducers of Vibrio cholerae quorum light production without autoinducers, primary screen, BH1578 luxS cqsA deficient, single point | V. cholerae BH1578 lux reporter, luminescence, 6 h | activation, % at 18.7 µM | 350,000 compounds, 0.16% hits | AID 588436, 2011; in the data active = activation mostly above about 9.7%, no sharp cut-off; inconclusive = no clear call, values can overlap the other calls; inactive = mostly below about 3.7%
PrP UTR cherry: prion 5' UTR mRNA inhibition, cherry-pick retest; shares compounds with PrP 5UTR inh; cell-based prion protein 5' UTR reporter, plate reader; inhibition, % at 2.5 µM; 1,100 compounds, 48% hits; AID 504592, 2011; in the data active = inhibition above about 54%; inconclusive = no clear call, values can overlap the other calls
* = called active by the depositor; i = inactive; u = inconclusive; x = no result shown.

SMILES | Mtb UGM inh | Y pestis TopoI | PrP 5UTR inh | TcdB GH inh | BH1578 lux ind | PrP UTR cherry
CCC(=O)N1[C@@H](CO)[C@H](c2ccccc2)[C@@H]1CNC(=O)CN1CCOCC1 | x | x | x | -0.2 | x | x
CCOC(=O)NC(=O)/C(C#N)=N/Nc1c(F)cccc1F | x | -0.9 | 61.1* | x | i | 30.1
Cc1ccc(C(=O)Sc2cccccc2=O)cc1 | -1.1 | 4.8 | 57.3* | -1.1 | i | u
Cc1n[nH]c(C)c1S(=O)(=O)N1CCCC(C(=O)NCc2ccc(F)cc2)C1 (stereo not given) | -5.0 | -12.3 | 83.7* | -2.5 | -0.6 | 3.4
N#Cc1cn(C2OC(CO)C(O)C2O)c2ncnc(N)c12 (stereo not given) | x | -2.2 | 57.8* | 2.0 | i | 75.0*
Cc1ccc2nc(-c3ccccc3)nn2c1 | x | 3.0 | 61.2* | 1.1 | -0.8 | u
CC(=O)Nc1ccc(SCC(=O)c2c(N)n(Cc3ccccc3)c(=O)n(C)c2=O)cc1 | 0.0 | 6.2 | -8.7 | 0.4 | -0.3 | x
C[C@H](CO)N1C[C@H](C)[C@@H](CN(C)C(=O)c2cccnc2)Oc2cc(C3=CCCC3)ccc2S1(=O)=O | x | x | x | 0.3 | x | x
Cc1ccc(S(=O)(=O)N(C)c2c(C)ccc(S(=O)(=O)NC(C)(C)C)c2C)cc1 | -0.9 | 2.5 | 82.0* | 2.6 | -0.2 | -38.7
CC(C)c1cn(CC[C@H]2CC[C@H](NC(=O)C3CCC3)[C@@H](CO)O2)nn1 | x | x | x | -0.1 | x | x
Cc1noc(C)c1S(=O)(=O)Nc1cccc2c1O[C@@H](CN(C)C)[C@@H](C)CN([C@H](C)CO)C2=O | x | x | x | -0.1 | x | x
O=C(c1cccc([N+](=O)[O-])c1)N1CCN(c2cccc(Cl)c2)CC1 | -1.9 | 19.0 | -40.3 | x | -0.3 | x
N=C(N)SCCc1cccc(CCSC(=N)N)c1 | 3.6 | 1.7 | 70.5* | 0.7 | -0.6 | -20.7
Cc1cc(NC(=O)/C(C#N)=C/c2ccco2)n(-c2ccccc2)n1 | 0.4 | -1.2 | -2.4 | -3.8 | i | x
COc1cc2c(cc1OC)C(Cc1ccc(O)cc1)NCC2 (stereo not given) | 0.1 | 9.4 | -24.0 | 1.9 | -0.3 | x
O=C(c1cc2n(n1)C(C(F)(F)F)CC(c1ccco1)N2)N1CCc2ccccc2C1 (stereo not given) | -3.1 | 4.0 | 64.4* | x | -1.9 | -16.7
COc1ccc(NC(=S)N(CCC(C)C)C2CCN(C(C)C)CC2)cc1 | -0.4 | -10.3 | -17.7 | 1.1 | -0.8 | x
Nc1ncnc(Oc2cccc3cccnc23)c1[N+](=O)[O-] | 0.7 | 1.6 | 67.4* | 2.8 | -1.4 | 31.9
Cc1ccc(OCCC(=O)OCC(=O)c2c(N)n(CC(C)C)c(=O)n(C)c2=O)cc1 | -1.6 | 6.1 | 89.5* | 2.3 | i | 1.5
CO[C@H]1CN(C)C(=O)c2ccc(NC(C)=O)cc2OC[C@@H](C)N(C(=O)Cc2cccnc2)C[C@@H]1C | x | x | x | -5.7 | x | x
COc1ccc2c3c(n(C)c2c1)[C@@H](CO)N(C(=O)Cc1ccccc1)CC31CCN(C)CC1 | x | x | x | 0.1 | x | x
COc1ccc(CN(C)C[C@@H]2OCCCC[C@H](C)Oc3ccc(NS(=O)(=O)c4cn(C)cn4)cc3C(=O)N([C@@H](C)CO)C[C@H]2C)cc1 | x | x | x | -13.4 | x | x
O=C(CSc1ncnc2ccccc12)Nc1cccc(S(=O)(=O)N2CCCC2)c1 | -2.8 | 2.3 | 85.1* | 0.5 | -0.5 | -11.0
COc1cccc(Oc2cnc(N)nc2-c2ccc(OC)cc2O)c1 | -2.9 | 0.3 | 2.3 | x | 2.2 | x
O=C(Nc1nnc(-c2cccs2)s1)c1cccc(F)c1 | -1.0 | -6.9 | 74.1* | 1.4 | -0.4 | -44.5
SMILES | Mtb UGM inh | Y pestis TopoI | PrP 5UTR inh | TcdB GH inh | BH1578 lux ind | PrP UTR cherry
Nc1ncnc2c(C3OC(CO)C(O)C3O)c[nH]c12 (stereo not given) | x | -2.9 | 95.1* | 1.4 | i | 97.3*
N=c1c2c(n(Cc3ccc([N+](=O)[O-])cc3)c3c1CCC3)CCCC2 | 2.3 | -8.4 | 80.0* | 1.6 | i | -2.4
COc1ccc(S(=O)(=O)Nc2cccc3c2O[C@H](CN(C)S(=O)(=O)c2cn(C)cn2)[C@@H](C)CN([C@@H](C)CO)C3=O)cc1 | x | x | x | 0.2 | x | x
CCCN(C)C[C@H]1Oc2cc(-c3ccc(C)cc3)ccc2S(=O)(=O)N([C@H](C)CO)C[C@@H]1C | x | x | x | 0.1 | x | x
Cc1cccc(-n2ncc3c(N(CCO)CCO)ncnc32)c1 | 1.1 | 0.3 | -65.5 | 1.6 | -0.3 | x
COc1cc(C2C3=C(Nc4ncnn42)c2ccccc2CC3)cc(OC)c1OC (stereo not given) | 0.5 | 20.3 | 61.7* | x | -0.4 | 85.6*
COc1ccccc1-c1nc(-c2ccccn2)no1 | 0.3 | 2.0 | 52.4 | 1.1 | -0.2 | x
CC(C)c1ccc(-c2nc3ccccc3s2)cc1 | -0.8 | 2.2 | 84.8* | 0.9 | i | 85.0*
COc1ccc(S(=O)(=O)N(C)C[C@H]2OCCCC[C@@H](C)Oc3ccc(NC(=O)c4ccncc4)cc3C(=O)N([C@@H](C)CO)C[C@H]2C)cc1 | x | x | x | 0.7 | x | x
CCN(CC)C(=O)C1CCCN(c2ccc([N+](=O)[O-])cc2[N+](=O)[O-])C1 (stereo not given) | -0.4 | 4.2 | 70.4* | 1.3 | -0.2 | -12.5
C[C@@H]1CN([C@H](C)CO)C(=O)c2cc(NC(=O)Cc3ccccc3)ccc2O[C@H]1CN(C)C(=O)Nc1cccc2ccccc12 | x | x | x | -0.4 | x | x
O=C(Nc1cccc(F)c1)N1CC(=O)N2[C@H](CO)[C@H](c3ccc(C#Cc4cccnc4)cc3)[C@H]2C1 | x | x | x | -1.0 | x | x
O=C(NCC[C@H]1CC[C@H](NC(=O)C2CCCCC2)[C@@H](CO)O1)Nc1ccc(Cl)cc1 | x | x | x | -0.5 | x | x
COc1ccccc1NC(=S)N(Cc1ccccc1)Cc1cccs1 | -1.0 | -0.5 | 67.0* | 1.4 | -0.3 | -23.6
Cc1ccc[n+](CC(=O)c2ccc(-c3ccccc3)cc2)c1 | -2.2 | 7.5 | -20.2 | -0.3 | -0.5 | x
C[C@H]1[C@@H](OS(=O)(=O)O)C[C@@H]2C[C@H]([C@@H](O)c3cc(=O)[nH]c(=O)[nH]3)NC3=NC[C@H]1N32 | x | 4.2 | 60.7* | x | -0.3 | 66.0*
COc1ccc(/C=N/Nc2nnc(C)n2N)cc1OC(C)=O | 0.2 | -9.3 | -16.7 | -0.3 | i | x
COc1ccc(-n2ncc3c(N(C)C4CCCCC4)ncnc32)cc1 | -0.9 | 29.2 | 77.6* | -0.6 | -0.3 | 65.5*
CCCCN(C=O)c1c(CC)nc2ccc(C(=O)NCc3cccs3)cn12 | x | 3.4 | x | 0.9 | -0.8 | x
Cc1ccccc1-c1nc(-c2ccccn2)no1 | 3.2 | 17.1 | 70.3* | 0.4 | -0.4 | u
CCCC(=O)Nc1cccc(S(=O)(=O)N(C)c2ccccc2)c1 | 1.6 | 3.8 | -6.8 | x | i | x
COc1cc(NC(=O)c2cccs2)c(C(=O)OCC(=O)c2cc(C)n(-c3ccccc3)c2C)cc1OC | 1.3 | -6.2 | 70.9* | x | 1.6 | 73.2*
O=C(Nc1ccc([N+](=O)[O-])cc1)C(=O)Nc1cccc(C(=O)O)c1 | 0.3 | 5.1 | 88.0* | -0.5 | -0.2 | 92.3*

Compound activity from PubChem.
